Bioassay records (PubChem)
HP1b binding inh: blocks HP1-beta chromodomain binding to methylated histone tails | P83916 | AlphaScreen HP1-beta / biotin-H3K9me3 peptide binding | Potency, µM (doses to about 114 µM), without a hit: at the highest dose activity change, negative = inhibition, most hits filed as inhibitors | 390,000 tested, 0.56% active | AID 540317; further: potency means the concentration at half of the fitted maximal effect; nearly all actives have a fitted effect of over 70% in size
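AlphaScreen: HP1-beta (50 nM) preformed 30 min with biotin-H3(1-18)K9me3 peptide (50 nM) in PBS pH 7.4, 0.01% Tween-20. Compound added for 30 min at RT, then streptavidin donor/nickel chelate acceptor beads (10 ug/mL) for 30 min.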
JMJD2A Tudor: blocks the human JMJD2A Tudor domain; O75164; AlphaScreen JMJD2A-Tudor / H3K4me3 peptide binding; Potency, µM (top dose mostly 114 µM), without a hit: at the top dose activity change, negative = inhibition, most hits filed as inhibitors; 390,000 tested, 4.4% active; AID 504339; further: potency means the concentration at half of the fitted maximal effect; on the % scale 0 is the no-effect control and ±100 the full control effect; nearly all actives have a fitted effect of over 50% in size
PI5P4Ka inh: inhibitors of human PI5P4K alpha | max response, % | P48426 | 330,000 tested, 1.2% active | PI5P4Kalpha enzyme, ADP-Glo luminescence, 60 min; active compounds read low; active means max response of -50% or lower; inconclusive means between -30% and -50%; inactive means -30% or higher; further: value at the top dose of about 77 µM; on the % scale 0 is the no-effect control and ±100 the full control effect
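Reactions run in 0.038 M HEPES pH 7.4, 0.28 mM EGTA, 0.1% CHAPS and 5% DMSO, with PI5P4Kalpha, substrate, compound and 5 microM ATP final, one hour at room temperature. Readout is ADP-Glo luminescence.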
G9a block: inhibitors of human histone lysine methyltransferase G9a; Q96KQ7; G9a H3K9 monomethylation, AlphaScreen, 2 h; Potency, µM (highest dose often 102 µM), inactives show at the top dose activity, negative = inhibition, actives largely listed as inhibitors; 350,000 tested, 8.8% active; AID 504332; further: potency means the concentration at half of the fitted maximal effect; on the % scale 0 is the no-effect control and ±100 the full control effect; nearly all actives have a fitted effect of over 75% in size
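G9a (20 nM) was preincubated 15 min with compound, then reacted 2 h at room temperature with 500 nM biotin-H3K9 peptide and 20 µM SAM. Monomethyl-H3K9 detected by AlphaScreen using anti-H3K9me1 antibody.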
BAZ2B inh: BAZ2B (human) inhibition. Q9UIF8. AlphaScreen BAZ2B-H3K14Ac peptide displacement. Potency, µM (highest dose often 114 µM), without a hit: top-dose activity change, negative = inhibition, usual class: inhibitors. 360,000 tested, 4.4% active. AID 504333; further: potency means the concentration at half of the fitted maximal effect; on the % scale 0 is the no-effect control and ±100 the full control effect; nearly all actives have a fitted effect of over 60% in size
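Multi-concentration screen (max 110 uM) measuring displacement of acetylated histone H3 peptide from BAZ2B by AlphaScreen, using 50 nM protein, 50 nM peptide and 10 ug/mL streptavidin donor plus Ni-chelate acceptor beads.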
PLK1 PBD inh: PLK1 (human) polo-box domain binding inhibition. Plk1 PBD binding of FITC phosphopeptide, fluorescence polarization. Potency, µM, for the others: max response, negative = inhibition, usual class: inhibitors. 360,000 tested, 2.8% active. AID 720504; further: potency means the concentration at half of the fitted maximal effect; series mostly up to about 57 µM; on the % scale 0 is the no-effect control and ±100 the full control effect; nearly all actives have a fitted effect of over 65% in size
TbPYK confirm: Trypanosoma brucei pyruvate kinase inhibition, cherry-pick confirmation; Potency, µM (titrated, usually from 76.9 µM), for inactives: at the top dose activity change, negative = inhibition, hits mostly inhibitors; shares compounds with PLK1 PBD inh; 890 tested, 67% active; recombinant TbPYK, Kinase-Glo ATP luminescence; further: potency means the concentration at half of the fitted maximal effect; on the % scale 0 is the no-effect control and ±100 the full control effect; nearly all actives have a fitted effect of over 70% in size
TbPYK ADP-Glo: TbPYK inhibition, orthogonal confirmation | shares compounds with PLK1 PBD inh | 890 tested, 62% active | Potency, µM (doses to about 76.9 µM), without a hit: top-dose activity change, negative = inhibition, hits mostly inhibitors | AID 720584 | recombinant TbPYK, ADP-Glo luminescence, 60 min; further: potency means the concentration at half of the fitted maximal effect; on the % scale 0 is the no-effect control and ±100 the full control effect; nearly all actives have a fitted effect of over 75% in size
* marks the source's active call; other numbers are inactive results; ? = inconclusive; / = no result given; [ ] = remark or other dose. A selection: hits, their analogues and other compounds. The true share with any hit is near 12%. Unless noted, the call rests on the fitted dose curve; in most records, active means well fitted curve in the direction sought with a large enough effect; inconclusive means small, poorly fitted or top-dose-only effect, or another doubt; inactive means no such curve, though single readings can be large; an effect the other way counts as inactive or inconclusive.

SMILES | HP1b binding inh | JMJD2A Tudor | PI5P4Ka inh | G9a block | BAZ2B inh | PLK1 PBD inh | TbPYK confirm | TbPYK ADP-Glo
O=C(Cn1cc(S(=O)(=O)Cc2ccc([N+](=O)[O-])cc2)c2ccccc21)N1CCOCC1 | 39.9% | -23.6% | 2.4 | 8.91µM* | -4.1% | -22.2% | 15.8µM* | 25.1µM*
O=C1S/C(=C\c2ccc(N3CCOCC3)o2)C(=O)N1c1ccccc1 | -8.8% | -3.8%[11.4 µM] | ? | 5.01µM* | ? | 64.7% | ? | ?
COc1ccccc1C(=O)Nc1cccc(OCc2cc(=O)n3c4c(sc3n2)CCCC4)c1 | 34.0% | -8.9% | / | 7.5%[59 µM] | -2.5% | / | / | /
CCOC(=O)c1cc(C(C)(C)C)nc(SC)c1C#N | 184.1% | 116.9% | 1.8 | 478.3% | 129.8% | 2.1% | / | /
O=C1S/C(=C/c2ccc(N3CCOCC3)o2)C(=O)N1Cc1c(F)cccc1Cl | 39.3% | -30.1% | / | 1.78µM* | 4.5% | 42.6% | ? | 39.8µM*
O=C1SC(Cc2ccccc2)C(=O)N1c1ccccc1 (configuration not stated) | 7.1% | 3.5% | -1.1 | -3.3%[59 µM] | 3.8% | -10.7% | / | /
CSc1cnn(Cc2ccccc2)c(=O)c1SCc1ccccc1 | 60.4% | 35.4% | ? | 8.91µM* | 12.7% | ? | 14.1µM* | 22.4µM*
O=c1[nH]c2ccc(Cl)cc2c(-c2ccccc2)c1SC(=S)N1CCOCC1 | -19.5% | ? | ? | ? | -34.4% | 26.7µM* | 4.47µM* | 5.62µM*
COc1ccccc1N1C(=O)C=C(Sc2nc(C)cc(C)n2)C1=O | 8.91µM* | 7.94µM* | -57.0* | 0.447µM* | ? | 2.99µM* | 2.51µM* | 3.16µM*
COc1ccc(CCN(C)C(=O)COC(=O)/C=C/c2ccc(C)o2)cc1OC | -18.9% | ? | 4.7 | 35.5µM* | ? | -29.9% | 31.6µM* | 35.5µM*
O=C1CCC(=O)N1CNc1ccc(Oc2ccccc2)cc1 | 1.8% | ? | / | ? | ? | -3.3% | / | /
CCN1CCc2c(sc(-n3cccc3)c2C(CCC(C)C)NC(=O)NCCC(=O)OC)C1 (configuration not stated) | 4.2% | ? | / | ? | -17.3% | / | / | /
CCn1c(C)cc(C(=O)COC(=O)c2ccccc2[N+](=O)[O-])c1C | ? | 44.7µM* | -12.5 | / | / | 2.9% | ? | 3.1%
Fc1ccc(C[n+]2csc3ccccc32)cc1 | 14.9% | ? | -14.4 | ? | 56.2µM* | 11.9µM* | 7.94µM* | 12.6µM*
Cc1cccc(N/C(N)=N/c2nc(C(F)(F)F)cc(C(F)(F)F)n2)c1 | 37.9% | -4.7% | 0.6 | -28.7% | -10.7% | -4.4% | / | /
Cc1ccc(NC(=O)CSc2nnc3ccc(-c4cccnc4)nn23)cc1 | 2.9% | -11.5% | -0.1 | 2.1% | -5.6% | -0.3% | / | /
COc1ccccc1C(=O)NCCN1CCN(c2ccccc2)CC1 | 12.5% | -6.3% | 2.1 | / | 2.5% | -14.6% | / | /
Cn1c(N)c(C#N)c(-c2ccccc2)c(C#N)c1=O | / | / | 3.0 | / | / | -7.9% | / | /
O=C(CSc1ccc(-c2ccco2)nn1)c1ccccc1 | -3.9% | ? | ? | 7.94µM* | 50.1µM* | ? | ? | 31.6µM*
Cc1nc2scc(-c3ccccc3)c2c(=O)n1N=C1C=CC(=O)C=C1 | 8.91µM* | 3.16µM* | -101.4* | 5.7% | -15.2% | 3.36µM* | 0.398µM* | 0.562µM*
CC(C)C1Nc2ccc(C(=O)O)cc2C2C=CCC21 (configuration not stated) | ? | 31.6µM* | ? | 10µM* | 79.4µM* | ? | ? | ?
CCOC(=O)C1(C)C(C(=O)OC)=C(c2ccc(OC)cc2)c2ccccc2N1C(=O)OC (configuration not stated) | 47.7% | -20.9% | -20.1 | ? | / | ? | ? | ?
C/C(=N/NS(=O)(=O)c1ccc(Cl)cc1)c1ccncc1 | 30.2% | 5.3% | 6.0 | / | -12.1% | ? | / | /
CCOc1ccccc1-c1cncc(NC)n1 | / | / | -5.7 | / | / | -1.7% | / | /
COc1c(Cl)cc(C(=O)NCc2ccco2)cc1Cl | 5.7% | -30.7% | 1.8 | / | -13.8% | -25.3% | / | /
SMILES | HP1b binding inh | JMJD2A Tudor | PI5P4Ka inh | G9a block | BAZ2B inh | PLK1 PBD inh | TbPYK confirm | TbPYK ADP-Glo
Brc1ccc(OCCCCN2CCCCC2)cc1 | 18.3% | -13.3% | 0.3 | / | 6.5% | -4.7% | / | /
CCOC(=O)c1noc2nc(C)n(CC(=O)Nc3ccc(Br)cc3C)c(=O)c12 | 21.9%[57 µM] | ? | / | 4.6%[59 µM] | 0.7% | / | / | /
COc1ccc(-c2cc(-c3c(O)c(OC)c4occc4c3OC)[nH]n2)cc1 | 0.3% | ? | / | 15.5%[12.7 µM] | -37.4% | 3.6% | / | /
Cc1c(C(=O)N2CCN(c3ccccc3)CC2)sc2nc3n(c(=O)c12)CCC3 | 10.7% | -15.9% | 1.0 | 18.8% | -12.2% | -15.6% | / | /
Cn1cnnc1SCC(=O)c1cc2ccccc2oc1=O | -18.3% | 89.1µM* | / | ? | ? | ? | 15.8µM* | 15.8µM*
COc1cccc(C(NC(C)=O)c2nc(-c3ccc(F)c(Cl)c3)cs2)c1 (configuration not stated) | / | / | 21.9 | / | / | -1.7% | / | /
CC1(C)OC(=O)C(=Cc2ccc(-c3ccc(S(N)(=O)=O)cc3)o2)C(=O)O1 | -14.3% | -7.7% | -58.8* | 35.5µM* | -19.2% | 1.34µM* | 12.6µM* | 15.8µM*
O=c1[nH]c2ccc(Cl)cc2c(-c2ccccc2)c1SC(=S)N1CCCCC1 | ? | ? | ? | 11.2µM* | ? | 11.9µM* | 5.62µM* | 7.94µM*
CC1(C(=O)NCCC(F)(F)F)Cc2c(-c3cccc(C(N)=O)c3)ccnc2O1 (configuration not stated) | / | / | -5.7 | / | / | -11.7% | 5.9% | -1.6%
